For 11 compounds, growth results are on record in PubChem BioAssay (NCI).

Some test systems named below: SK-MEL-2 melanoma; EKVX NSCLC; SN12C renal; UO-31 renal; TK-10 renal; ACHN renal; CAKI-1 renal; A498 renal; CCRF-CEM leukemia; MOLT-4 leukemia; SR leukemia; OVCAR-8 ovarian; OVCAR-5 ovarian; OVCAR-4 ovarian; SK-OV-3 ovarian; HS 578T breast; NCI/ADR-RES ovarian; RPMI-8226 leukemia; IGROV1 ovarian; OVCAR-3 ovarian.
What all share (assay): NCI-60 one-dose screen, 48 h (100 = growth as untreated, 0 = no growth, -100 = all killed)
Holding throughout (details): 10 µM unless noted

The panel holds about 83,000 compounds, 20% with a hit somewhere; the sample as a whole holds those more often.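 Plates (96-well) were seeded with cells, treated with compound at one concentration, and incubated for 48 hours before percent growth was determined.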 Values without a mark were called inactive. Activity calls are given as the source filed them. How the source made its calls: active means growth percent below 10; inactive means the rest.

On to `CC1Cc2c(ncn3c(-c4ccc(F)cc4)nnc23)N(C)c2ccccc21` (configuration not stated), for which the growth in the assay with SK-MEL-2 melanoma was 99.6%; in the assay on EKVX NSCLC it was 32.8%; in the assay with SN12C renal, 19.8%; in the assay on UO-31 renal, 27.6%; in the assay on TK-10 renal, 21.8%; with ACHN renal, 44%. Further, the growth in the assay with CAKI-1 renal was 55.5%; in the assay with A498 renal, 28.3%; in the assay with CCRF-CEM leukemia, 49.3%; in the assay with MOLT-4 leukemia, 82.1%; in the assay on SR leukemia, 25%; with OVCAR-8 ovarian, 57.1%. For the same compound, the growth is 78% with OVCAR-5 ovarian; -66.2% (active) in the assay on OVCAR-4 ovarian; 76.3% with SK-OV-3 ovarian; 26.1% in the assay on HS 578T breast; 41% in the assay on NCI/ADR-RES ovarian.
As to `c1ccc2c(-c3nc(-c4c[nH]c5ccncc45)cs3)c[nH]c2c1`, the growth is 97.8% with SK-MEL-2 melanoma; 35% with EKVX NSCLC; 68.9% with SN12C renal; 44.4% in the assay with UO-31 renal; 56.4% with TK-10 renal; 23.5% in the assay with ACHN renal. Also, the growth was 17.1% in the assay on CAKI-1 renal; 85.5% in the assay on A498 renal; 2.54% (active) with CCRF-CEM leukemia; 30% with MOLT-4 leukemia; 10.9% in the assay with RPMI-8226 leukemia; 60.2% with OVCAR-8 ovarian. In addition, the growth was 70.8% with OVCAR-5 ovarian; 59.5% in the assay on OVCAR-4 ovarian; 73.3% in the assay on SK-OV-3 ovarian; 54.2% in the assay with IGROV1 ovarian; 72.3% with OVCAR-3 ovarian; 72.3% in the assay with HS 578T breast. For the same compound, the growth with NCI/ADR-RES ovarian is 72.7%.
As to `COc1ccc(-c2ncnc3c2ncn3CC#CCCl)cc1`, the growth in the assay on SK-MEL-2 melanoma was 53.4%; with EKVX NSCLC, 115%; in the assay with SN12C renal, 46.3%; in the assay on UO-31 renal, -86.7% (active); in the assay on TK-10 renal, 69.8%; in the assay on ACHN renal it was 52.8%. The growth with CAKI-1 renal was 61.8%; with A498 renal, 55.7%; in the assay with CCRF-CEM leukemia it was 19.1%; in the assay on MOLT-4 leukemia, 4.95% (active); with RPMI-8226 leukemia it was 34.7%; with OVCAR-8 ovarian, 65.3%. The growth is 97.7% with OVCAR-5 ovarian; 51.1% in the assay with OVCAR-4 ovarian; 85.8% with SK-OV-3 ovarian; 46.2% in the assay with IGROV1 ovarian; 53.4% in the assay on OVCAR-3 ovarian; 107% with HS 578T breast. The growth with NCI/ADR-RES ovarian is 56.2%.
Regarding `Cc1cc(N2CCCC2)nc(N(CCCNc2ccnc3cc(Cl)ccc23)Cc2ccccn2)n1`, the growth in the assay on SK-MEL-2 melanoma was 71.7%; in the assay with EKVX NSCLC, 66.2%; with SN12C renal it was 52%; with UO-31 renal, 5.6% (active); in the assay on TK-10 renal, 80.3%; in the assay on ACHN renal, 80.8%. The growth in the assay with CAKI-1 renal was 84.4%; in the assay on A498 renal, 42%; in the assay with CCRF-CEM leukemia, 55%; with MOLT-4 leukemia, 46.7%; in the assay with RPMI-8226 leukemia, 28%; in the assay with OVCAR-8 ovarian, 49.2%. In addition, the growth in the assay with OVCAR-5 ovarian is 59.6%; in the assay on OVCAR-4 ovarian, 81%; with SK-OV-3 ovarian it was 76.5%; with IGROV1 ovarian, 50.7%; with OVCAR-3 ovarian, 59.5%; in the assay on HS 578T breast, 72.6%. For the same compound, the growth in the assay with NCI/ADR-RES ovarian is 39.2%.
`Cc1ccc(-c2nc3c(c(-c4ccccc4)nn3-c3ccccc3)c(-c3ccc(O)cc3)c2C#N)cc1`: the growth with SK-MEL-2 melanoma was 78.7%; in the assay with EKVX NSCLC, 74.5%; in the assay on SN12C renal it was 53.7%; in the assay on UO-31 renal it was 39.4%; with TK-10 renal, 38.3%; in the assay on ACHN renal, 67.6%. For the same compound, the growth with CAKI-1 renal was 50.4%; in the assay on A498 renal it was 44.2%; in the assay on CCRF-CEM leukemia it was 39.1%; with MOLT-4 leukemia, 40.5%; in the assay on RPMI-8226 leukemia, 21.4%; with OVCAR-8 ovarian, 69%. In addition, the growth was 104% with OVCAR-5 ovarian; 82.2% with OVCAR-4 ovarian; 92.6% in the assay with SK-OV-3 ovarian; 82.6% with IGROV1 ovarian; 64.5% in the assay with OVCAR-3 ovarian; 24% in the assay on HS 578T breast. Besides, the growth with NCI/ADR-RES ovarian is 81.4%.
For `Brc1ccc2[nH]cc(-c3nc(-c4c[nH]c5ccncc45)cs3)c2c1`, the growth in the assay with SK-MEL-2 melanoma is -46.8% (active); in the assay with EKVX NSCLC, -67.7% (active); with SN12C renal, -85.6% (active); with UO-31 renal it was -83.9% (active); with TK-10 renal, -53% (active); in the assay with ACHN renal, -95.5% (active). The growth was -92.6% (active) in the assay on CAKI-1 renal; 55.9% with A498 renal; -23.3% (active) with CCRF-CEM leukemia; -58.4% (active) in the assay with MOLT-4 leukemia; -23.4% (active) with RPMI-8226 leukemia; -64.5% (active) with OVCAR-8 ovarian. The growth is 38.9% in the assay with OVCAR-5 ovarian; -77.8% (active) with OVCAR-4 ovarian; 87.6% in the assay on SK-OV-3 ovarian; -86.5% (active) with IGROV1 ovarian; -91.6% (active) in the assay on OVCAR-3 ovarian; -48.4% (active) with HS 578T breast. Besides, in the assay with NCI/ADR-RES ovarian, the growth was 14.1%.
`CC1Cc2ccccc2N1NC(=O)c1ccc(Cl)c(S(N)(=O)=O)c1` (configuration not stated): the growth in the assay on SK-MEL-2 melanoma is 99.4%; in the assay on EKVX NSCLC it was 108%; with SN12C renal, 96.3%; with UO-31 renal, 83.6%; with TK-10 renal, 101%; in the assay with ACHN renal, 98%. The growth is 94.5% in the assay on CAKI-1 renal; 114% in the assay with A498 renal; 95.9% with CCRF-CEM leukemia; 86.5% in the assay on MOLT-4 leukemia; 101% with RPMI-8226 leukemia; 104% in the assay with OVCAR-8 ovarian. The growth was 105% in the assay on OVCAR-5 ovarian; 98.7% in the assay with OVCAR-4 ovarian; 98.4% in the assay on SK-OV-3 ovarian; 98.6% with IGROV1 ovarian; 119% with OVCAR-3 ovarian; 107% with HS 578T breast. Moreover, the growth in the assay on NCI/ADR-RES ovarian was 101%.
`C=C1CC[C@H](C(C)C)[C@@H]2[C@H]1[C@H]1CC(=C)[C@@H](O)CC[C@@](C)(O)[C@@H]2O1`: the growth with SK-MEL-2 melanoma was 80.9%; in the assay with EKVX NSCLC, 98.1%; in the assay on SN12C renal, 109%; in the assay on UO-31 renal, 82.6%; in the assay on TK-10 renal it was 103%; in the assay with ACHN renal, 95.8%. The growth with CAKI-1 renal is 95.1%; with A498 renal, 89.3%; with CCRF-CEM leukemia it was 94%; with MOLT-4 leukemia, 119%; in the assay with RPMI-8226 leukemia, 93.3%; with OVCAR-8 ovarian, 99.4%. The growth is 79.5% with OVCAR-5 ovarian; 98.5% in the assay with OVCAR-4 ovarian; 109% in the assay with SK-OV-3 ovarian; 107% in the assay on IGROV1 ovarian; 101% in the assay on OVCAR-3 ovarian; 92.4% in the assay on HS 578T breast. Besides, the growth with NCI/ADR-RES ovarian was 85.9%.
With `O=c1[nH]c2c(ccc3cnccc32)c2c1CCC2`, the growth with SK-MEL-2 melanoma is -15.9% (active); with EKVX NSCLC, -13.5% (active); in the assay on SN12C renal, 7.16% (active); with UO-31 renal, -11.5% (active); in the assay on TK-10 renal, -5.65% (active); with ACHN renal, 6.67% (active). The growth is -19.9% (active) in the assay with CAKI-1 renal; -51.5% (active) with A498 renal; -22.3% (active) with CCRF-CEM leukemia; 15.9% in the assay on MOLT-4 leukemia; -31% (active) with RPMI-8226 leukemia; 13.9% in the assay on OVCAR-8 ovarian. Moreover, the growth with OVCAR-5 ovarian is -2.64% (active); with OVCAR-4 ovarian it was 28.3%; in the assay with SK-OV-3 ovarian, 3.27% (active); in the assay on IGROV1 ovarian, -71% (active); in the assay with OVCAR-3 ovarian it was -27% (active); in the assay on HS 578T breast, -21.8% (active). The growth in the assay with NCI/ADR-RES ovarian is 7.35% (active).
On to `C=C1CC[C@@]2(C#N)[C@H]3[C@H](CC[C@@H]2C)[C@@H](C)C[C@@H](CC(C)(C)C#N)[C@H]13`, for which the growth with SK-MEL-2 melanoma was 61.3%; in the assay on EKVX NSCLC, 32.9%; in the assay with SN12C renal, 60.7%; with UO-31 renal, 14%; with TK-10 renal, 50.6%; in the assay on ACHN renal, 28%. Moreover, the growth is 19% in the assay on CAKI-1 renal; 51.1% in the assay with A498 renal; 22% in the assay on CCRF-CEM leukemia; 29.3% in the assay with MOLT-4 leukemia; 40.3% in the assay with RPMI-8226 leukemia; 49.1% in the assay on OVCAR-8 ovarian. For the same compound, the growth with OVCAR-5 ovarian was 48.5%; with OVCAR-4 ovarian it was 37.7%; in the assay with SK-OV-3 ovarian, 46.1%; in the assay with IGROV1 ovarian, 42.9%; in the assay with OVCAR-3 ovarian it was 51%; in the assay with HS 578T breast, 30.2%. Further, the growth with NCI/ADR-RES ovarian was 35.4%.
Turning to `COc1ccc(OC)c(/C=C/C(=O)N/N=C/c2ccc(Cl)cc2)c1`, the growth with SK-MEL-2 melanoma was 22.3%; in the assay on EKVX NSCLC, 43.1%; with SN12C renal, 46.2%; in the assay with UO-31 renal, 30.1%; in the assay on TK-10 renal, 51%; with ACHN renal it was 48.4%. In addition, the growth is 41.8% in the assay with CAKI-1 renal; 12.5% in the assay with A498 renal; 13.7% in the assay on CCRF-CEM leukemia; 26.3% in the assay with MOLT-4 leukemia; 21.3% in the assay with RPMI-8226 leukemia; 21% in the assay with OVCAR-8 ovarian. Further, the growth in the assay with OVCAR-5 ovarian is 28.4%; with OVCAR-4 ovarian it was 40.2%; in the assay on SK-OV-3 ovarian, -4.93% (active); with IGROV1 ovarian, 17.9%; in the assay with OVCAR-3 ovarian, -43.4% (active); in the assay on HS 578T breast it was -1.72% (active). Also, the growth in the assay on NCI/ADR-RES ovarian is 3.82% (active).
